The results in this text go back to PubChem BioAssay.

Experiment [1] in a line: compounds binding Alexa647 anti-His antibody – biochemical, small-molecule microarray, 635 nm fluorescence, artefact control for SMM control protein annotation, primary screen (AID 1128).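 Further: score merges feature fluorescence with signal-to-noise for each printed compound spot.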 The settings on record: higher = more signal.
Experiment [2] deals with Human papillomavirus type 1a E7 protein (residues 1-88). Description: HPV1a E7 small-molecule binders, primary screen, biochemical, small-molecule microarray, residues 1-88, 635 nm (AID 1129). The settings on record: small-molecule microarray binding, fluorescence 635 nm; higher = more signal.
Experiment [3] addresses Focal adhesion kinase 1 (Homo sapiens) (UniProt Q05397). Description: PTK2 protein binding on printed compound slides – biochemical, small-molecule microarray, 635/667 nm fluorescence, BSA, DTT, primary screen (AID 1130).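 Further: composite of spot emission at 667 nm and signal to noise over triplicate slides.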 Particulars: 635 nm fluorescence, higher = more signal.
For experiment [4], the system named is Fibrinogen (Alexa647-labelled). Description: Alexa647-fibrinogen binding to printed small molecules – biochemical, small-molecule microarray, 635/667 nm fluorescence, artefact control for SMM control-protein annotation, profiling panel (AID 1131).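 Further: z-score merges 667 nm fluorescence with per-spot signal-to-noise over triplicate slides.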 The settings on record: fibrinogen-A647 binding fluorescence, higher = more signal.
Experiment [5] addresses Follistatin (Homo sapiens) (UniProt P19883). The experiment in a line: FST protein binding to printed compounds – biochemical, small-molecule microarray, 635/667 nm fluorescence, primary screen (AID 1132). The settings on record: 635 nm fluorescence, higher = more signal.
For experiment [6], the target named is Fibroblast growth factor 2 (Homo sapiens) (UniProt P09038). The experiment in a line: basic fibroblast growth factor binding to printed compounds – biochemical, small-molecule microarray, 635/667 nm fluorescence, primary screen (AID 1133). The settings on record: FGF2, fluorescence 635/667, higher = more signal.
Sequence of Fibroblast growth factor 2 (Homo sapiens) (P09038 whole entry, looked up): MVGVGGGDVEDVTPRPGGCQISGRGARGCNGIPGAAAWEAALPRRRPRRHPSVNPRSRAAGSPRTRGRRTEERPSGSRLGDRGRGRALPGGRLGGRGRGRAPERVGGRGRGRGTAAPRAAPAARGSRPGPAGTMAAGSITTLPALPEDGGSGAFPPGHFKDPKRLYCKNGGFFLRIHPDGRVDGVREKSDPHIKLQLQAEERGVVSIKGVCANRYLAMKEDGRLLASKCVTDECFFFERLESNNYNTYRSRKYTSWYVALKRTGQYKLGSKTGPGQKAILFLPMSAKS
Experiment [7] in a line: JC-1 mitochondrial potential readout, lung cancer cells – cell-based, A549, JC-1 fluorescence, basal, 24 h, 100 nL, profiling panel (AID 1138).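 Further: A549 lung adenocarcinoma cells under basal conditions with no added stimulus; test concentration not given here.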 The settings on record: higher = more signal.
The next experiment deals with Lefty1. The experiment in a line: Lefty1 protein binding to printed compounds – biochemical, small-molecule microarray, 635/667 nm fluorescence, primary screen (AID 1139). The settings on record: fluorescence 635/667, higher = more signal.
Experiment [8] concerns wheat germ agglutinin (Triticum aestivum), Alexa647-labelled. Description: Alexa647-WGA lectin binding to printed small molecules – biochemical, small-molecule microarray, 635/667 nm fluorescence, artefact control for SMM control-protein annotation, profiling panel (AID 1140).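 Further: score merges 667 nm feature emission with signal to noise over triplicate slides.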 The settings on record: WGA-A647 binding, 635 nm fluorescence, higher = more signal.
The target in experiment [9] is Luciferin 4-monooxygenase (Photinus pyralis) (UniProt P08659). Description: inhibition of purified Photinus pyralis luciferase – biochemical, luminescence, purified enzyme, 2006 set, primary screen (AID 1141).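 Further: cell-free assay with purified firefly luciferase at 100 ng per well in PBS; test concentration not given here.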 The settings on record: purified firefly luciferase, SteadyGlo luminescence, 30 min; higher = more signal, called active from +8 up or from −8 down.
Sequence of Luciferin 4-monooxygenase (Photinus pyralis) (P08659 whole entry, looked up): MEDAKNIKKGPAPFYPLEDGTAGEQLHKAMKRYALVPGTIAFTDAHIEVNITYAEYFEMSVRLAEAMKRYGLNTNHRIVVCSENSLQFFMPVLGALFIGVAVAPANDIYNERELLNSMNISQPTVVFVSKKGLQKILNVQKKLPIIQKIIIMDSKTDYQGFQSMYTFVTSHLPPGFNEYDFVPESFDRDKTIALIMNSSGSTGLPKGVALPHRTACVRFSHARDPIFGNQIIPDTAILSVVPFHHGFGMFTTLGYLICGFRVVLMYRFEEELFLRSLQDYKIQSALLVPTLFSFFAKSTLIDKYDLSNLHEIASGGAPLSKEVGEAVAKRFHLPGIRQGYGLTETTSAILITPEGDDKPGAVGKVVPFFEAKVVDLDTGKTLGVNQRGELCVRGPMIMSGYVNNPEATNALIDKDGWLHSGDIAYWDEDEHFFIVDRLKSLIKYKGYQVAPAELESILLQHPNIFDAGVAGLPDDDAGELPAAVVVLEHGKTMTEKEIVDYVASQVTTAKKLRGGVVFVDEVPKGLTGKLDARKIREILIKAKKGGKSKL
The test system of experiment [10] is Wnt5a (protein binding on small-molecule microarray). The experiment in a line: small molecules binding Wnt5a protein – biophysical, small-molecule microarray, 635/667 nm fluorescence, primary screen (AID 1142).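 Further: fluorescence read at 667 nm with signal to noise per printed feature.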 Particulars: 635 nm fluorescence, higher = more signal.
Experiment [11] can be described thus: ATP-based viability of Huh7 replicon cells – cell-based, CellTiter-Glo luminescence, basal, 48 h, cytotoxicity control for HCV replication inhibitor project, primary screen (AID 1143).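 Further: Huh7 hepatoma cells carrying a hepatitis C replication reporter with no stimulus; test concentration not given here.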 The settings on record: higher = more signal, called active from +8 up or from −8 down.
A short description of experiment [12]: Pseudomonas biofilm growth suppression – PAO1 strain, BacTiter-Glo luminescence, LB-PBS, primary screen (AID 1144). The settings on record: P. aeruginosa PAO1 biofilm, 12 h, higher = more signal.
Experiment [13] in a line: basal CRE-LacZ reporter activity in PC12 – cell-based, unstimulated, primary screen (AID 1145). Particulars: no forskolin, luminescence, 4.5 h, higher = more signal, called active from +8 up or from −8 down.
The nature of experiment [14]: forskolin-driven CRE-LacZ activity in PC12 – cell-based, CRE-LacZ reporter, forskolin-stimulated, primary screen (AID 1146).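 Further: PC12 cells with 6xCRE LacZ reporter stimulated by forskolin 10 µM; beta-galactosidase reporter signal reflecting CREB driven transcription.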 The settings on record: luminescence, 4.5 h, higher = more signal, called active from +8 up or from −8 down.
Experiment [15] has as its target Streptavidin (Streptomyces avidinii) (UniProt P22629). The experiment in a line: compounds binding control protein streptavidin – biophysical, small-molecule microarray, 635/667 nm fluorescence, artefact control for SMM compound annotation, primary screen (AID 1147).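 Further: signal reflects streptavidin binding to arrayed compounds as a control protein.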 The settings on record: higher = more signal.
The nature of experiment [16]: probe aInhba binding on compound microarray – biochemical, small-molecule microarray, 635/667 nm fluorescence, primary screen (AID 1148).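 Further: score merges 667nm spot fluorescence with signal-to-noise for antibody binding to printed compounds.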 The settings on record: higher = more signal.
Experiment [17] has as its target Torsin-1A (Homo sapiens) (UniProt O14656). The experiment in a line: TOR1A wild-type binding on microarray – cell lysate, small-molecule microarray, lysate, 635/667 nm, primary screen (AID 1149). The settings on record: COS7 hTOR1A-WT lysate, 635 nm fluorescence, higher = more signal.
The target is the same in experiment [18]. The experiment in a line: torsin A mutant lysate binding on microarrays – cell lysate, small-molecule microarray, COS7 lysate, 635/667 nm fluorescence, primary screen (AID 1150).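 Further: score pools 667 nm emission and signal to noise measuring lysate protein binding.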 Particulars: COS7 hTOR1A mutant lysate, 635 nm fluorescence, higher = more signal.
Experiment [19] concerns Sonic hedgehog protein (Shh). Description: Sonic hedgehog microarray binding compounds – biochemical, small-molecule microarray, 635/667 nm fluorescence, primary screen (AID 1151).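 Further: Shh protein binding to compounds spotted on small-molecule microarray slides; score combines spot fluorescence intensity with signal-to-noise across triplicate slides.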 Particulars: 635 nm fluorescence, higher = more signal.

SMILES strings stand for the structures. Values joined by “and” are separate entries in the source; they are usually repeats but may differ in a detail not shown here. Identical values can stand only once. Active and inactive are the calls of the source. Unless noted, how the calls were made is not given here.

Sequence of Torsin-1A (Homo sapiens) (O14656 whole entry, looked up): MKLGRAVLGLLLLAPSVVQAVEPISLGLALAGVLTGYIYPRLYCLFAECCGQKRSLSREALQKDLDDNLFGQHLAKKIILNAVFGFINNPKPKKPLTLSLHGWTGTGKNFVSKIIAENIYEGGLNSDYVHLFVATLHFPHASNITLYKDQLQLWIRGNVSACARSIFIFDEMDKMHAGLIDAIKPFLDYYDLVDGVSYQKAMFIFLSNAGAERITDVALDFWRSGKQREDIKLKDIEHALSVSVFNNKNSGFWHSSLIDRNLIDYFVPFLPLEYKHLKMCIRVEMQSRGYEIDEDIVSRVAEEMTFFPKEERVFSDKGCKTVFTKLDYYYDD
Sequence of Focal adhesion kinase 1 (Homo sapiens) (Q05397 whole entry, looked up): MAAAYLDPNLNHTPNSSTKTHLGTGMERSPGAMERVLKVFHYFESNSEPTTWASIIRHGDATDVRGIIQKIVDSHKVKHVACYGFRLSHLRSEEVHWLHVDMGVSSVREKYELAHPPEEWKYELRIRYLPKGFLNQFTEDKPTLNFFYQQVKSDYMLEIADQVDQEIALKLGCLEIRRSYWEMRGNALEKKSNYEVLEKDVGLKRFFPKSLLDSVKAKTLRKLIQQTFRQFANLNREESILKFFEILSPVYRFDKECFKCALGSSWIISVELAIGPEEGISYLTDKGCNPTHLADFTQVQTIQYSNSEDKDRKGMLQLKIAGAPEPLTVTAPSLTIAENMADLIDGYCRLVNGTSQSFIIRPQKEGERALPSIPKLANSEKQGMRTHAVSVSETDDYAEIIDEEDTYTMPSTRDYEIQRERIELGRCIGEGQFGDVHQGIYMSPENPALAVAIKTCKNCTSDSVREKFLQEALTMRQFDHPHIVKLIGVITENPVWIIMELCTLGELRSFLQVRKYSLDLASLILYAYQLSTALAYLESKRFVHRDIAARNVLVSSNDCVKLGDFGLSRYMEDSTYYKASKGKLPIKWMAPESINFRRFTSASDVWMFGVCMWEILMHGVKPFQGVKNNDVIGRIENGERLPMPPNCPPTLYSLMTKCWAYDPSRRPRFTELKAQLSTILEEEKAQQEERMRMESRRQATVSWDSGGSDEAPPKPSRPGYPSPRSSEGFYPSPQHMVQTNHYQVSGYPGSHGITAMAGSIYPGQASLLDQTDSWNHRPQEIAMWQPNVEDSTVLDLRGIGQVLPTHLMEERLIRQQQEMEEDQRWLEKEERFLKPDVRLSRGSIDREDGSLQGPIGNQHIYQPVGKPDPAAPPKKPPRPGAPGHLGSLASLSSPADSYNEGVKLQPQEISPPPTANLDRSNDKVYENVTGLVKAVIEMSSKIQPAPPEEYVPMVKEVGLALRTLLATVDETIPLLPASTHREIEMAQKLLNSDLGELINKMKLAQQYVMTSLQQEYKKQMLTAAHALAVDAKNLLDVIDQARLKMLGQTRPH
Sequence of Streptavidin (Streptomyces avidinii) (P22629 whole entry, looked up): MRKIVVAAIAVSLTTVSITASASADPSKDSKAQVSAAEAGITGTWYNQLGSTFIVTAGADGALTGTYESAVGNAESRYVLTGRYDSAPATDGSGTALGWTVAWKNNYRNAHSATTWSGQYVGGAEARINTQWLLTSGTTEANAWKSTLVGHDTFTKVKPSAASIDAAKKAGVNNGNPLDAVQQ
Sequence of Follistatin (Homo sapiens) (P19883 whole entry, looked up): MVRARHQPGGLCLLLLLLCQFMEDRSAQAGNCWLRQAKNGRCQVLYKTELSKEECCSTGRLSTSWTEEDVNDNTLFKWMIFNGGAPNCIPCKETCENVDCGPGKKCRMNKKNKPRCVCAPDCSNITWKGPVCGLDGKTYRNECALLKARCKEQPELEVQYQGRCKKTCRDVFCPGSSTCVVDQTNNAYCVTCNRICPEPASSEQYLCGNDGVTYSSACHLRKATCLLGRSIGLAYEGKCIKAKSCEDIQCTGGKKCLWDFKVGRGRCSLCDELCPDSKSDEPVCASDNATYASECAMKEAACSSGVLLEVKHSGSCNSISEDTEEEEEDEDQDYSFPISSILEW

`Cc1ccc(S(=O)(=O)N[C@H]2COC(=O)[C@@H](C)COC(=O)[C@H](C)NC(=O)CC=C[C@H]2C)cc1`: the composite z-score was -0.293 in [1]; -0.336 in [2]; -0.295 in experiment [3]; -0.343 in experiment [4]; 0.162 in [5]; 1.09 in experiment [6]. The composite z-score with Lefty1 was 0.72; in [8], -0.634; in [10], 0.105; in [15], -0.192; in experiment [16], -0.128; in the experiment with Torsin-1A (Homo sapiens) [17] it was -0.233. Besides, the composite z-score was -0.11 with Torsin-1A (Homo sapiens) [18] and 0.837 in experiment [19]. In addition, the z-score in experiment [7] was 0.637; in experiment [9], -0.402 (inactive); in experiment [11], 0.365 (inactive); in [12] it was -0.16 (inactive); in experiment [13], -0.204 (inactive); in [14] it was -0.253 (inactive).
With `C=CCN(C(=O)C(c1cccs1)N(C(=O)/C=C\C(=O)O)C(C)(C)CO)C(C)(C)C` (stereo not given), the composite z-score in [1] was -0.119 and 1.08; in [2] it was 0.0785 and -0.562; in experiment [3] it was -0.033 and 0.193; in [4], -0.654 and 0.99; in experiment [5], -0.493 and -1.32; in experiment [6], -0.454 and -0.588. Also, the composite z-score in the experiment with Lefty1 is -1.35 and -1.25; in experiment [8], -0.452 and -0.231; in experiment [10], -0.291 and -0.768; in [15], -0.689 and -1.22; in experiment [16] it was -0.0581 and -0.0791; in the experiment with Torsin-1A (Homo sapiens) [17] it was -0.331 and -0.511. Moreover, the composite z-score in the experiment with Torsin-1A (Homo sapiens) [18] is 0.214 and 1.51; in [19], -0.645 and -0.105. In addition, the z-score in [7] is 1.12 and 0.815; in experiment [9] it was -1.45 (inactive) and -0.975 (inactive); in [11], -0.261 (inactive) and 0.272 (inactive); in experiment [12], -1.52 (inactive) and -1.38 (inactive); in [13], -0.887 (inactive) and -0.761 (inactive); in [14], -0.706 (inactive) and -0.329 (inactive).
In the case of `C=CCN(C(=O)C(c1cccs1)N(C(=O)/C=C\C(=O)O)c1ccc(CCO)cc1)C(C)(C)C` (stereo not given), the composite z-score is 0.381 and 2.21 in experiment [1]; 0.07 and 0.0514 in [2]; 0.721 and -0.265 in [3]; -0.548 and -3.6 in [4]; -0.985 and -1.66 in experiment [5]; -1.22 and -1.05 in experiment [6]. Besides, the composite z-score was -1.76 and -2 with Lefty1; 0.559 and -0.287 in experiment [8]; -0.156 and -1.27 in experiment [10]; -0.298 and -0.966 in experiment [15]; -0.154 and -0.227 in [16]; -0.603 and -2.33 with Torsin-1A (Homo sapiens) [17]. Further, the composite z-score was 1.56 and -2.14 with Torsin-1A (Homo sapiens) [18]; -0.754 and -1.36 in [19]. Besides, the z-score was 0.428 and 0.741 in experiment [7]; -0.928 (inactive) and -0.538 (inactive) in experiment [9]; -0.243 (inactive) and 0.38 (inactive) in experiment [11]; -0.638 (inactive) and 0.984 (inactive) in [12]; -0.0859 (inactive) and 0.597 (inactive) in [13]; 0.332 (inactive) and -0.439 (inactive) in [14].
On to `O=C1[C@H]2[C@H]3[C@H](O)[C@H](O)CC(=NOCc4ccccc4)[C@H]3CC[C@H]2C(=O)N1Cc1ccccc1`, for which the composite z-score is 0.17 in experiment [1]; -0.137 in experiment [2]; -0.0933 in experiment [3]; -0.908 in experiment [4]; 0.659 in experiment [5]; 0.327 in [6]. Moreover, the composite z-score in the experiment with Lefty1 is 0.374; in [8] it was 0.0116; in experiment [10] it was 0.0003; in [15] it was 0.725; in experiment [16] it was -0.257; with Torsin-1A (Homo sapiens) [17], 0.119. Besides, the composite z-score in the experiment with Torsin-1A (Homo sapiens) [18] amounted to 0.358; in experiment [19] it was 0.659. The z-score in experiment [7] was -0.901; in experiment [9], 0.983 (inactive); in [11], -5.42 (inactive); in experiment [12], -0.788 (inactive); in experiment [13], 0.796 (inactive); in experiment [14] it was 0.888 (inactive).
